Where a chain is given by its changes, count along the chain named.
Experiments:
Experiment in all cases: PBM; 200 nM protein, PBS
Conditions in all cases: dsDNA, one strand shown
SIX6 [1] = target: T1, SIX6 (Homo sapiens, UniProt O95475 114-200, L167I)
T1 sequence: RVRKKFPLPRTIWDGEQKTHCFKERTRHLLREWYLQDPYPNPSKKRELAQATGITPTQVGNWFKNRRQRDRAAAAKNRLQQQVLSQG

SIX6 [2] = target: T2, SIX6 (Homo sapiens, UniProt O95475 114-200, L143V)
T2 sequence: T1 sequence with L30V, I54L

SIX6 [3] = target: T3, SIX6 (Homo sapiens, UniProt O95475 114-200, H141N)
T3 sequence: T1 sequence with H28N, I54L

SIX6 [4] = target: T4, SIX6 (Homo sapiens, UniProt O95475 114-200, T165P)
T4 sequence: T1 sequence with T52P, I54L

SIX6 [5] = target: T5, SIX6 (Homo sapiens, UniProt O95475 114-200, L167M)
T5 sequence: T1 sequence with I54M

SIX6 [6] = target: T6, SIX6 (Homo sapiens, UniProt O95475 114-200, L143M)
T6 sequence: T1 sequence with L30M, I54L

SIX6 [7] = target: T7, SIX6 (Homo sapiens, UniProt O95475 114-200, L143I)
T7 sequence: T1 sequence with L30I, I54L

SIX6 [8] = target: T8, SIX6 (Homo sapiens, UniProt O95475 114-200, T165G)
T8 sequence: T1 sequence with T52G, I54L

SIX6 [9] = target: T9, SIX6 (Homo sapiens, UniProt O95475 114-200, T139Q)
T9 sequence: T1 sequence with T26Q, I54L

SIX6 [10] = target: T10, SIX6 (Homo sapiens, UniProt O95475 114-200, T165A)
T10 sequence: T1 sequence with T52A, I54L

SIX6 [11] = target: T11, SIX6 (Homo sapiens, UniProt O95475 114-200, L167V)
T11 sequence: T1 sequence with I54V

SIX6 [12] = target: T12, SIX6 (Homo sapiens, UniProt O95475 114-200)
T12 sequence: T1 sequence with I54L

SIX6 [13] = target: T13, SIX6 (Homo sapiens, UniProt O95475 114-200, T165I)
T13 sequence: T1 sequence with T52I, I54L

| Sequence | binding signal (SIX6 [1]) | binding signal (SIX6 [2]) | binding signal (SIX6 [3]) | binding signal (SIX6 [4]) | binding signal (SIX6 [5]) | binding signal (SIX6 [6]) | binding signal (SIX6 [7]) | binding signal (SIX6 [8]) | binding signal (SIX6 [9]) | binding signal (SIX6 [10]) | binding signal (SIX6 [11]) | binding signal (SIX6 [12]) | binding signal (SIX6 [13]) |
| --- | --- | --- | --- | --- | --- | --- | --- | --- | --- | --- | --- | --- | --- |
| ACGATATC | 11.1 upbm affinity estimate (log intensity, higher = more binding, comparable within an allelic series) | 10.2 upbm affinity estimate (log intensity, higher = more binding, comparable within an allelic series) | 11.1 upbm affinity estimate (log intensity, higher = more binding, comparable within an allelic series) | 9.76 upbm affinity estimate (log intensity, higher = more binding, comparable within an allelic series) | 10.6 upbm affinity estimate (log intensity, higher = more binding, comparable within an allelic series) | 11 upbm affinity estimate (log intensity, higher = more binding, comparable within an allelic series) | 10.3 upbm affinity estimate (log intensity, higher = more binding, comparable within an allelic series) | 11.3 upbm affinity estimate (log intensity, higher = more binding, comparable within an allelic series) | 11.2 upbm affinity estimate (log intensity, higher = more binding, comparable within an allelic series) | 11 upbm affinity estimate (log intensity, higher = more binding, comparable within an allelic series) | 10.9 upbm affinity estimate (log intensity, higher = more binding, comparable within an allelic series) | 10.9 upbm affinity estimate (log intensity, higher = more binding, comparable within an allelic series) | 10.8 upbm affinity estimate (log intensity, higher = more binding, comparable within an allelic series) |
| ACCGCGCC | 8.84 upbm affinity estimate (log intensity, higher = more binding, comparable within an allelic series) | 8.82 upbm affinity estimate (log intensity, higher = more binding, comparable within an allelic series) | 8.81 upbm affinity estimate (log intensity, higher = more binding, comparable within an allelic series) | 8.88 upbm affinity estimate (log intensity, higher = more binding, comparable within an allelic series) | 8.85 upbm affinity estimate (log intensity, higher = more binding, comparable within an allelic series) | 8.81 upbm affinity estimate (log intensity, higher = more binding, comparable within an allelic series) | 8.86 upbm affinity estimate (log intensity, higher = more binding, comparable within an allelic series) | 8.91 upbm affinity estimate (log intensity, higher = more binding, comparable within an allelic series) | 8.95 upbm affinity estimate (log intensity, higher = more binding, comparable within an allelic series) | 8.82 upbm affinity estimate (log intensity, higher = more binding, comparable within an allelic series) | 8.78 upbm affinity estimate (log intensity, higher = more binding, comparable within an allelic series) | 8.78 upbm affinity estimate (log intensity, higher = more binding, comparable within an allelic series) | 8.84 upbm affinity estimate (log intensity, higher = more binding, comparable within an allelic series) |
| ATACGATA | 11.1 upbm affinity estimate (log intensity, higher = more binding, comparable within an allelic series) | 10.4 upbm affinity estimate (log intensity, higher = more binding, comparable within an allelic series) | 11 upbm affinity estimate (log intensity, higher = more binding, comparable within an allelic series) | 9.94 upbm affinity estimate (log intensity, higher = more binding, comparable within an allelic series) | 10.6 upbm affinity estimate (log intensity, higher = more binding, comparable within an allelic series) | 10.9 upbm affinity estimate (log intensity, higher = more binding, comparable within an allelic series) | 10.4 upbm affinity estimate (log intensity, higher = more binding, comparable within an allelic series) | 11.2 upbm affinity estimate (log intensity, higher = more binding, comparable within an allelic series) | 11.2 upbm affinity estimate (log intensity, higher = more binding, comparable within an allelic series) | 11 upbm affinity estimate (log intensity, higher = more binding, comparable within an allelic series) | 10.9 upbm affinity estimate (log intensity, higher = more binding, comparable within an allelic series) | 10.9 upbm affinity estimate (log intensity, higher = more binding, comparable within an allelic series) | 10.8 upbm affinity estimate (log intensity, higher = more binding, comparable within an allelic series) |
| CGATACCC | 11.2 upbm affinity estimate (log intensity, higher = more binding, comparable within an allelic series) | 10.2 upbm affinity estimate (log intensity, higher = more binding, comparable within an allelic series) | 11.3 upbm affinity estimate (log intensity, higher = more binding, comparable within an allelic series) | 9.23 upbm affinity estimate (log intensity, higher = more binding, comparable within an allelic series) | 10.4 upbm affinity estimate (log intensity, higher = more binding, comparable within an allelic series) | 11 upbm affinity estimate (log intensity, higher = more binding, comparable within an allelic series) | 10.4 upbm affinity estimate (log intensity, higher = more binding, comparable within an allelic series) | 11.3 upbm affinity estimate (log intensity, higher = more binding, comparable within an allelic series) | 11.4 upbm affinity estimate (log intensity, higher = more binding, comparable within an allelic series) | 11.2 upbm affinity estimate (log intensity, higher = more binding, comparable within an allelic series) | 10.9 upbm affinity estimate (log intensity, higher = more binding, comparable within an allelic series) | 11.1 upbm affinity estimate (log intensity, higher = more binding, comparable within an allelic series) | 11 upbm affinity estimate (log intensity, higher = more binding, comparable within an allelic series) |
| GATACACC | 11.1 upbm affinity estimate (log intensity, higher = more binding, comparable within an allelic series) | 10.4 upbm affinity estimate (log intensity, higher = more binding, comparable within an allelic series) | 11.1 upbm affinity estimate (log intensity, higher = more binding, comparable within an allelic series) | 9.65 upbm affinity estimate (log intensity, higher = more binding, comparable within an allelic series) | 10.7 upbm affinity estimate (log intensity, higher = more binding, comparable within an allelic series) | 10.9 upbm affinity estimate (log intensity, higher = more binding, comparable within an allelic series) | 10.4 upbm affinity estimate (log intensity, higher = more binding, comparable within an allelic series) | 11.2 upbm affinity estimate (log intensity, higher = more binding, comparable within an allelic series) | 11.2 upbm affinity estimate (log intensity, higher = more binding, comparable within an allelic series) | 11.1 upbm affinity estimate (log intensity, higher = more binding, comparable within an allelic series) | 10.9 upbm affinity estimate (log intensity, higher = more binding, comparable within an allelic series) | 11.1 upbm affinity estimate (log intensity, higher = more binding, comparable within an allelic series) | 10.9 upbm affinity estimate (log intensity, higher = more binding, comparable within an allelic series) |
| CCATATAC | 10.3 upbm affinity estimate (log intensity, higher = more binding, comparable within an allelic series) | 10.1 upbm affinity estimate (log intensity, higher = more binding, comparable within an allelic series) | 10.3 upbm affinity estimate (log intensity, higher = more binding, comparable within an allelic series) | 9.82 upbm affinity estimate (log intensity, higher = more binding, comparable within an allelic series) | 10.3 upbm affinity estimate (log intensity, higher = more binding, comparable within an allelic series) | 10.4 upbm affinity estimate (log intensity, higher = more binding, comparable within an allelic series) | 10.1 upbm affinity estimate (log intensity, higher = more binding, comparable within an allelic series) | 10.4 upbm affinity estimate (log intensity, higher = more binding, comparable within an allelic series) | 10.5 upbm affinity estimate (log intensity, higher = more binding, comparable within an allelic series) | 10.3 upbm affinity estimate (log intensity, higher = more binding, comparable within an allelic series) | 10.2 upbm affinity estimate (log intensity, higher = more binding, comparable within an allelic series) | 10.4 upbm affinity estimate (log intensity, higher = more binding, comparable within an allelic series) | 10.3 upbm affinity estimate (log intensity, higher = more binding, comparable within an allelic series) |
